# Experimental data published in the supplement of paper PMC4022240.
# ± gives the standard deviation.
# T1: HaloTag-ATRX ADD domain (163-292)
# T1 chain: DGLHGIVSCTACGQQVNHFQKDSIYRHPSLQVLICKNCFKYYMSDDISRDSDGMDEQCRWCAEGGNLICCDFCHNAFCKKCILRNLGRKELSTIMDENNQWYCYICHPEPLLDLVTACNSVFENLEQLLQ
# Assays:
# Assay in all cases: peptide microarray binding signal (635 nm), min-max normalized on array (fraction of array maximum); higher = stronger binding
# [1] = biological target: T1, HaloTag-ATRX ADD domain (163-292)
# Outline: (§1)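 Triplicate spots of histone 13-mer peptide–cellulose conjugates with a Cy3 tracer were printed on nitrocellulose and probed for 1 h at 4°C with biotin-labelled HaloTag reader fusions (10 nM to 1 μM) plus streptavidin-Alexa Fluor 647 or rabbit histone antibodies (1:10,000 to 1:2,000) plus anti-rabbit Alexa 647. An Axon GenePix 4000B read the 635 nm channel. Binding signal is the spot-triplicate mean intensity after min-max scaling within each library.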
# [2] = biological target: HaloTag-ING2 PHD (mouse Ing2 200-280)
# Outline: as §1
# [3] = biological target: anti-H3K4me3 antibody ab8580
# Outline: as §1
# [4] = biological target: anti-H3K9me3 antibody ab8898
# Outline: as §1
# [5] = peptide region: H3 20-32, peptide modifications: H3T22ph H3K23me2, binder concentration: 1:2,000 dilution
# [6] = peptide region: H3 20-32, peptide modifications: H3T22ph H3K23me2, binder concentration: 1:10,000 dilution
# [7] = peptide region: H3 30-42, peptide modifications: H3K36ac H3K37me2, binder concentration: 1:2,000 dilution
# [8] = peptide region: H3 30-42, peptide modifications: H3K36ac H3K37me2, binder concentration: 1:10,000 dilution
# [9] = peptide region: H3 30-42, peptide modifications: H3K36me1, binder concentration: 1:2,000 dilution
# [10] = peptide region: H3 30-42, peptide modifications: H3K36me1, binder concentration: 1:10,000 dilution
# [11] = peptide region: H3 20-32, peptide modifications: H3T22ph H3K23me1, binder concentration: 1:2,000 dilution
# [12] = peptide region: H3 20-32, peptide modifications: H3T22ph H3K23me1, binder concentration: 1:10,000 dilution
# [13] = peptide region: H3 30-42, peptide modifications: H3K36ac H3K37ac, binder concentration: 1:2,000 dilution
# [14] = peptide region: H3 30-42, peptide modifications: H3K36ac H3K37ac, binder concentration: 1:10,000 dilution
binder,measurement,setting,value
LATKAARKSAPAT [H3 20-32 L A Tph Kme2 A A R K S A P A T],peptide microarray binding signal,"[1]; peptide region: H3 20-32, peptide modifications: H3T22ph H3K23me2, binder concentration: 50 nM",0.004921 ± 4.8e-05
same,peptide microarray binding signal,"[1]; peptide region: H3 20-32, peptide modifications: H3T22ph H3K23me2, binder concentration: 500 nM",0.00605 ± 0.00026
same,peptide microarray binding signal,"[2]; peptide region: H3 20-32, peptide modifications: H3T22ph H3K23me2, binder concentration: 10 nM",0.0107 ± 0.0003
same,peptide microarray binding signal,"[2]; peptide region: H3 20-32, peptide modifications: H3T22ph H3K23me2, binder concentration: 100 nM",0.00893 ± 0.00037
same,peptide microarray binding signal,[3]; [5],0.00359 ± 3.6e-05
same,peptide microarray binding signal,[3]; [6],0.00268 ± 0.00016
same,peptide microarray binding signal,[4]; [5],0.00201 ± 8.1e-05
same,peptide microarray binding signal,[4]; [6],0.00196 ± 1.8e-05
PATGGVKKPHRYR [H3 30-42 P A T G G V Kac Kme2 P H R Y R],peptide microarray binding signal,"[1]; peptide region: H3 30-42, peptide modifications: H3K36ac H3K37me2, binder concentration: 50 nM",0.0026 ± 5.2e-05
same,peptide microarray binding signal,"[1]; peptide region: H3 30-42, peptide modifications: H3K36ac H3K37me2, binder concentration: 500 nM",0.00462 ± 0.00028
same,peptide microarray binding signal,"[2]; peptide region: H3 30-42, peptide modifications: H3K36ac H3K37me2, binder concentration: 10 nM",0.00269 ± 6.6e-05
same,peptide microarray binding signal,"[2]; peptide region: H3 30-42, peptide modifications: H3K36ac H3K37me2, binder concentration: 100 nM",0.00354 ± 8.3e-05
same,peptide microarray binding signal,[3]; [7],0.00125 ± 9e-05
same,peptide microarray binding signal,[3]; [8],0.00097 ± 2e-05
same,peptide microarray binding signal,[4]; [7],0.00166 ± 9.8e-05
same,peptide microarray binding signal,[4]; [8],0.00127 ± 0.0001
PATGGVKKPHRYR [H3 30-42 P A T G G V Kme K P H R Y R],peptide microarray binding signal,"[1]; peptide region: H3 30-42, peptide modifications: H3K36me1, binder concentration: 50 nM",0.0102 ± 0.00043
same,peptide microarray binding signal,"[1]; peptide region: H3 30-42, peptide modifications: H3K36me1, binder concentration: 500 nM",0.015 ± 0.0004
same,peptide microarray binding signal,"[2]; peptide region: H3 30-42, peptide modifications: H3K36me1, binder concentration: 10 nM",0.0184 ± 0.00087
same,peptide microarray binding signal,"[2]; peptide region: H3 30-42, peptide modifications: H3K36me1, binder concentration: 100 nM",0.0275 ± 0.0015
same,peptide microarray binding signal,[3]; [9],0.00478 ± 0.00043
same,peptide microarray binding signal,[3]; [10],0.00474 ± 0.00045
same,peptide microarray binding signal,[4]; [9],0.00237 ± 7.4e-05
same,peptide microarray binding signal,[4]; [10],0.00277 ± 4.8e-05
LATKAARKSAPAT [H3 20-32 L A Tph Kme A A R K S A P A T],peptide microarray binding signal,"[1]; peptide region: H3 20-32, peptide modifications: H3T22ph H3K23me1, binder concentration: 50 nM",0.012 ± 0.0014
same,peptide microarray binding signal,"[1]; peptide region: H3 20-32, peptide modifications: H3T22ph H3K23me1, binder concentration: 500 nM",0.0173 ± 0.0019
same,peptide microarray binding signal,"[2]; peptide region: H3 20-32, peptide modifications: H3T22ph H3K23me1, binder concentration: 10 nM",0.0223 ± 0.0014
same,peptide microarray binding signal,"[2]; peptide region: H3 20-32, peptide modifications: H3T22ph H3K23me1, binder concentration: 100 nM",0.0368 ± 0.0079
same,peptide microarray binding signal,[3]; [11],0.00793 ± 0.0012
same,peptide microarray binding signal,[3]; [12],0.0102 ± 0.0018
same,peptide microarray binding signal,[4]; [11],0.00538 ± 0.00068
same,peptide microarray binding signal,[4]; [12],0.003 ± 9.2e-05
PATGGVKKPHRYR [H3 30-42 P A T G G V Kac Kac P H R Y R],peptide microarray binding signal,"[1]; peptide region: H3 30-42, peptide modifications: H3K36ac H3K37ac, binder concentration: 50 nM",0.00357 ± 6.3e-05
same,peptide microarray binding signal,"[1]; peptide region: H3 30-42, peptide modifications: H3K36ac H3K37ac, binder concentration: 500 nM",0.00462 ± 8.3e-05
same,peptide microarray binding signal,"[2]; peptide region: H3 30-42, peptide modifications: H3K36ac H3K37ac, binder concentration: 10 nM",0.00489 ± 0.00017
same,peptide microarray binding signal,"[2]; peptide region: H3 30-42, peptide modifications: H3K36ac H3K37ac, binder concentration: 100 nM",0.00539 ± 0.00019
same,peptide microarray binding signal,[3]; [13],0.00264 ± 0.00042
same,peptide microarray binding signal,[3]; [14],0.003024 ± 2.6e-05
same,peptide microarray binding signal,[4]; [13],0.00427 ± 0.00042
same,peptide microarray binding signal,[4]; [14],0.00271 ± 0.00018
